Measurements: PubChem BioAssay (NCATS)
Several values for one entry are separate records, joined by “and”; a condition that tells them apart may be missing. Equal entries are not always repeated. Results filed as inconclusive are left out. Activity calls are given as the source filed them. The call rests on the fitted dose curve; in most records, active means well fitted activation curve with a large enough effect; inconclusive means small, poorly fitted or top-dose-only effect; inactive means flat fitted curve, though single readings scatter.

test: qHTS assay for environmental chemicals that activate the Aryl hydrocarbon Receptor (AhR) signaling pathway (AID 651777); conditions: 1A2-DRE human hepatoma cells, luciferase, 24 h; activation: hits give high values; further: nearly all actives have a fitted effect of over 15% in size; on activation: % of control where 0% means no effect
From the text: National Center for Advancing Translational Sciences [NCATS]
NIH Chemical Genomics Center [NCGC]
U.S. Environmental Protection Agency [EPA]
National Institutes of Environmental Health Sciences [NIEHS]
National Toxicology Program [NTP]
The Aryl hydrocarbon Receptor (AhR) plays a critical role in the development of cancer or neoplasm and its formation is most likely due to genetic mutations and the influence of environment. Exposure to environmental pollutants such as polycyclic aromatic hydrocarbons (PAH), their halogenated derivatives and heterocyclic amines causes the induction of phase I and II enzymes. The transcriptional activation of CYP1A2 is directly regulated by AhR.
A cell based assay (1A2-DRE cells, developed by Puracyp, Inc., CA) was used to assess the activation of AhR. Human hepatoma cells were stably transfected with the dioxin response element (DRE) and CYP1A2 promoter fused to a luciferase gene. Increased luciferase activity can be used to identify the compounds that cause the induction of CYP1A2 and AhR activation.
1,200 cells in 5 uL/well were dispensed into white wall/solid bottom 1536-well plates using a Multidrop Combi (Thermo Scientific) dispenser. Following transfer of 23 nL compound or DMSO vehicle by a pin tool, the plates were incubated 24 hr at 37 C and 5% CO2. 5 ul One-Glo (Promega) was then added to each well and following 30 min incubation at room temperature, luciferase activity was quantified on a ViewLux CCD-based plate reader.
Potency means the concentration at half of the fitted maximal effect.

SMILES | activation | Potency
COC(=O)c1ccc(I)cc1S(=O)(=O)NC(=O)Nc1nc(C)nc(OC)n1 | 2.67% (inactive) | –
COc1ccc(OC)c(OC)c1 | 0.552% (inactive) | –
Nc1cc(Cl)c(O)c(Cl)c1 | 0.138% (inactive) | –
CCSC(=O)N(CC(C)C)CC(C)C | 0.255% (inactive) | –
CCOC(=O)C(C)Oc1ccc(Oc2nc3ccc(Cl)cc3o2)cc1 (stereo not given) | 0.871% (inactive) | –
C[Si](C)(C)N[Si](C)(C)C | 1.22% (inactive) | –
O=C(OCCOCCOC(=O)c1ccccc1)c1ccccc1 | 1.92% (inactive) | –
CCCCCCCCCCCCCCN(C)C | 1.73% (inactive) | –
Cc1ccc(N=Nc2c(O)ccc3ccccc23)c(C)c1 | – | 31.6 µM (active)
CCCCCCCC/C=C\CCCCCCCCO | 0.617% (inactive) | –
CC/C=C\CCOC(=O)c1ccccc1O | 1.45% (inactive) | –
C[C@]12CC[C@@H]3c4ccc(O)cc4CC[C@H]3[C@@H]1CC[C@H]2O | 0.328% (inactive) | –
Oc1ccc(Nc2ccccc2)cc1 | -0.687% (inactive) | –
CCCCCCCCCc1ccccc1 | 0.637% (inactive) | –
COCCOCCOCCOC | -0.0635% (inactive) | –
CC(=O)OC1CCC(C(C)(C)C)CC1 (stereo not given) | 3.13% (inactive) | –
CCOCCOCCOCCO | -0.451% (inactive) | –
Clc1nc(Cl)c(Cl)c(Cl)c1Cl | -0.0238% (inactive) | –
O=C1CCCCCCCCCCC1 | 0.997% (inactive) | –
Cc1ccc(N=Nc2c(O)ccc3ccccc23)c([N+](=O)[O-])c1 | – | 17.8 µM (active)

SMILES | activation | Potency
CCCCCCOCCOCCO | -0.48% (inactive) | –
CCCCCCCCCCCCc1ccccc1 | 0.463% (inactive) | –
O=C(O)c1ccc2c(c1)C(=O)OC2=O | 1.29% (inactive) | –
COc1ccccc1NC(=O)CC(C)=O | 6.41% (inactive) | –
CCCCCCCCCCCCCCN | -0.123% (inactive) | –
CN=C(N)NCC1CCOC1 (stereo not given) | 14.3% (inactive) and -0.391% (inactive) | –
C[Si]1(C)O[Si](C)(C)O[Si](C)(C)O[Si](C)(C)O[Si](C)(C)O1 | 0.106% (inactive) | –
O=C1CCCC/C=C/CCCCCCCCCO1 | -0.496% (inactive) | –
COC(=O)C1CCC(C(=O)OC)CC1 (stereo not given) | 0.798% (inactive) | –
c1ccc(OCCOc2ccccc2)cc1 | 8.39% (inactive) | –
CN(C)C(=O)Nc1ccccc1 | 2.58% (inactive) | –
C=CCOc1nc(OCC=C)nc(OCC=C)n1 | 5.16% (inactive) | –
C[C@]12CCC(=O)C=C1CC[C@@H]1[C@@H]2[C@@H](O)C[C@]2(C=O)[C@@H](C(=O)CO)CC[C@@H]12 | -0.37% (inactive) | –
CC(C)(C)c1ccc(C(=O)O)cc1 | 2.5% (inactive) | –
FC(F)(F)c1ccc(Cl)c(Cl)c1 | 3.72% (inactive) | –
CC(=O)Nc1ccc(N=Nc2cc(C)ccc2O)cc1 | – | 4.47 µM (active)
CCCCCCC(O)CCCCCCCCCCC(=O)O (stereo not given) | -0.827% (inactive) | –
C=C(C)C(=O)OCC(CC)(COC(=O)C(=C)C)COC(=O)C(=C)C | -0.628% (inactive) | –
C=CCCCCCCCCCC | -1.31% (inactive) | –
CCCCCCCCCC[N+](C)(C)Cc1ccccc1 | 0.379% (inactive) | –
